The source made the active and inactive calls. Unless noted, the rule behind the calls is not given here.

Assay [1] can be described thus: compounds binding Alexa647 anti-His antibody – biochemical, small-molecule microarray, 635 nm fluorescence, artefact control for SMM control protein annotation, primary screen (AID 1128).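 Note: score merges feature fluorescence with signal-to-noise for each printed compound spot.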 Particulars: higher = more signal.
Assay [2] concerns Human papillomavirus type 1a E7 protein (residues 1-88). Description: HPV1a E7 small-molecule binders, primary screen, biochemical, small-molecule microarray, residues 1-88, 635 nm (AID 1129). Particulars: small-molecule microarray binding, fluorescence 635 nm; higher = more signal.
Assay [3] addresses Focal adhesion kinase 1 (Homo sapiens) (UniProt Q05397). In words: PTK2 protein binding on printed compound slides – biochemical, small-molecule microarray, 635/667 nm fluorescence, BSA, DTT, primary screen (AID 1130).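 Note: composite of spot emission at 667 nm and signal to noise over triplicate slides.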 Particulars: 635 nm fluorescence, higher = more signal.
Assay [4] concerns Fibrinogen (Alexa647-labelled). Description: Alexa647-fibrinogen binding to printed small molecules – biochemical, small-molecule microarray, 635/667 nm fluorescence, artefact control for SMM control-protein annotation, profiling panel (AID 1131).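 Note: z-score merges 667 nm fluorescence with per-spot signal-to-noise over triplicate slides.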 Particulars: fibrinogen-A647 binding fluorescence, higher = more signal.
Assay [5] addresses Follistatin (Homo sapiens) (UniProt P19883). In words: FST protein binding to printed compounds – biochemical, small-molecule microarray, 635/667 nm fluorescence, primary screen (AID 1132). Particulars: 635 nm fluorescence, higher = more signal.
Assay [6] deals with Fibroblast growth factor 2 (Homo sapiens) (UniProt P09038). In words: basic fibroblast growth factor binding to printed compounds – biochemical, small-molecule microarray, 635/667 nm fluorescence, primary screen (AID 1133). Particulars: FGF2, fluorescence 635/667, higher = more signal.
Sequence of Fibroblast growth factor 2 (Homo sapiens) (P09038 whole entry, looked up): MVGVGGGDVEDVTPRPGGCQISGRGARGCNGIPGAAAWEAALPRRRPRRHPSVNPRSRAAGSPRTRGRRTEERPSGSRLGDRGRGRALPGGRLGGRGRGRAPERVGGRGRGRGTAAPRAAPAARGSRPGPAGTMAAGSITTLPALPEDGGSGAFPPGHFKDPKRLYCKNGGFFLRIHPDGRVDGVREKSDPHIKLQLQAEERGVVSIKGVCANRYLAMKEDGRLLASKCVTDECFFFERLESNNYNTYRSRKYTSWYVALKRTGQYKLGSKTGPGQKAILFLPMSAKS
A short description of assay [7]: JC-1 mitochondrial potential readout, lung cancer cells – cell-based, A549, JC-1 fluorescence, basal, 24 h, 100 nL, profiling panel (AID 1138).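 Note: A549 lung adenocarcinoma cells under basal conditions with no added stimulus; test concentration not given here.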 Particulars: higher = more signal.
Assay [8] relates to Lefty1. In words: Lefty1 protein binding to printed compounds – biochemical, small-molecule microarray, 635/667 nm fluorescence, primary screen (AID 1139). Particulars: fluorescence 635/667, higher = more signal.
For assay [9], the system named is wheat germ agglutinin (Triticum aestivum), Alexa647-labelled. Description: Alexa647-WGA lectin binding to printed small molecules – biochemical, small-molecule microarray, 635/667 nm fluorescence, artefact control for SMM control-protein annotation, profiling panel (AID 1140).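 Note: score merges 667 nm feature emission with signal to noise over triplicate slides.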 The conditions noted are these: WGA-A647 binding, 635 nm fluorescence, higher = more signal.

In assay [10] the target is Luciferin 4-monooxygenase (Photinus pyralis) (UniProt P08659). In words: inhibition of purified Photinus pyralis luciferase – biochemical, luminescence, purified enzyme, 2006 set, primary screen (AID 1141).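 Note: cell-free assay with purified firefly luciferase at 100 ng per well in PBS; test concentration not given here.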 Particulars: purified firefly luciferase, SteadyGlo luminescence, 30 min; higher = more signal, called active from +8 up or from −8 down.
Sequence of Luciferin 4-monooxygenase (Photinus pyralis) (P08659 whole entry, looked up): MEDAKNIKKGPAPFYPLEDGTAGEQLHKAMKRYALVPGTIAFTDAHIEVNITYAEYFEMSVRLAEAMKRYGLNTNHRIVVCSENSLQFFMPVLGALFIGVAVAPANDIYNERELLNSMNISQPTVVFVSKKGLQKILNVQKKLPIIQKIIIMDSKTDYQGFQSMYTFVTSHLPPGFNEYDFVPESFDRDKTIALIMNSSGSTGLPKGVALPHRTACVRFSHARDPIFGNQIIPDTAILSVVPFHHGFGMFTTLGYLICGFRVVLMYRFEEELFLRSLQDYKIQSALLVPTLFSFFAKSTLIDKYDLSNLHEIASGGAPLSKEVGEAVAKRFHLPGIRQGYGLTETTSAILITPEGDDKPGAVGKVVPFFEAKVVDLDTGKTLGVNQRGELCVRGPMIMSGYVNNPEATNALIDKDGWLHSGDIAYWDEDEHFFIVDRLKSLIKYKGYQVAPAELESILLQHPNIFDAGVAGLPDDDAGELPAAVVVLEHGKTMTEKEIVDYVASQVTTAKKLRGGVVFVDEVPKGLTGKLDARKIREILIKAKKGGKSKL
Assay [11] relates to Wnt5a (protein binding on small-molecule microarray). In words: small molecules binding Wnt5a protein – biophysical, small-molecule microarray, 635/667 nm fluorescence, primary screen (AID 1142).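 Note: fluorescence read at 667 nm with signal to noise per printed feature.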 The conditions noted are these: 635 nm fluorescence, higher = more signal.
The nature of assay [12]: ATP-based viability of Huh7 replicon cells – cell-based, CellTiter-Glo luminescence, basal, 48 h, cytotoxicity control for HCV replication inhibitor project, primary screen (AID 1143).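 Note: Huh7 hepatoma cells carrying a hepatitis C replication reporter with no stimulus; test concentration not given here.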 The conditions noted are these: higher = more signal, called active from +8 up or from −8 down.
The nature of assay [13]: Pseudomonas biofilm growth suppression – PAO1 strain, BacTiter-Glo luminescence, LB-PBS, primary screen (AID 1144). The conditions noted are these: P. aeruginosa PAO1 biofilm, 12 h, higher = more signal.
Assay [14] in a line: basal CRE-LacZ reporter activity in PC12 – cell-based, unstimulated, primary screen (AID 1145). Particulars: no forskolin, luminescence, 4.5 h, higher = more signal, called active from +8 up or from −8 down.
Assay [15] in a line: forskolin-driven CRE-LacZ activity in PC12 – cell-based, CRE-LacZ reporter, forskolin-stimulated, primary screen (AID 1146).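 Note: PC12 cells with 6xCRE LacZ reporter stimulated by forskolin 10 µM; beta-galactosidase reporter signal reflecting CREB driven transcription.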 Particulars: luminescence, 4.5 h, higher = more signal, called active from +8 up or from −8 down.
The target of assay [16] is Streptavidin (Streptomyces avidinii) (UniProt P22629). In words: compounds binding control protein streptavidin – biophysical, small-molecule microarray, 635/667 nm fluorescence, artefact control for SMM compound annotation, primary screen (AID 1147).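 Note: signal reflects streptavidin binding to arrayed compounds as a control protein.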 Particulars: higher = more signal.
Sequence of Streptavidin (Streptomyces avidinii) (P22629 whole entry, looked up): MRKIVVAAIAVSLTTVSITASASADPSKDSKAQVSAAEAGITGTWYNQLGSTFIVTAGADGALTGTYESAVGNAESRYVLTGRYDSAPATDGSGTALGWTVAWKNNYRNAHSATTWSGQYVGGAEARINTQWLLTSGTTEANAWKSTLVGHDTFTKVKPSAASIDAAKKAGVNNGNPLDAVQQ
The nature of assay [17]: probe aInhba binding on compound microarray – biochemical, small-molecule microarray, 635/667 nm fluorescence, primary screen (AID 1148).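 Note: score merges 667nm spot fluorescence with signal-to-noise for antibody binding to printed compounds.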 Particulars: higher = more signal.
Assay [18] concerns the target Torsin-1A (Homo sapiens) (UniProt O14656). In words: TOR1A wild-type binding on microarray – cell lysate, small-molecule microarray, lysate, 635/667 nm, primary screen (AID 1149). The conditions noted are these: COS7 hTOR1A-WT lysate, 635 nm fluorescence, higher = more signal.
The target is the same in assay [19]. Description: torsin A mutant lysate binding on microarrays – cell lysate, small-molecule microarray, COS7 lysate, 635/667 nm fluorescence, primary screen (AID 1150).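 Note: score pools 667 nm emission and signal to noise measuring lysate protein binding.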 Particulars: COS7 hTOR1A mutant lysate, 635 nm fluorescence, higher = more signal.
Assay [20] concerns Sonic hedgehog protein (Shh). Description: Sonic hedgehog microarray binding compounds – biochemical, small-molecule microarray, 635/667 nm fluorescence, primary screen (AID 1151).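 Note: Shh protein binding to compounds spotted on small-molecule microarray slides; score combines spot fluorescence intensity with signal-to-noise across triplicate slides.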 Particulars: 635 nm fluorescence, higher = more signal.

Sequence of Focal adhesion kinase 1 (Homo sapiens) (Q05397 whole entry, looked up): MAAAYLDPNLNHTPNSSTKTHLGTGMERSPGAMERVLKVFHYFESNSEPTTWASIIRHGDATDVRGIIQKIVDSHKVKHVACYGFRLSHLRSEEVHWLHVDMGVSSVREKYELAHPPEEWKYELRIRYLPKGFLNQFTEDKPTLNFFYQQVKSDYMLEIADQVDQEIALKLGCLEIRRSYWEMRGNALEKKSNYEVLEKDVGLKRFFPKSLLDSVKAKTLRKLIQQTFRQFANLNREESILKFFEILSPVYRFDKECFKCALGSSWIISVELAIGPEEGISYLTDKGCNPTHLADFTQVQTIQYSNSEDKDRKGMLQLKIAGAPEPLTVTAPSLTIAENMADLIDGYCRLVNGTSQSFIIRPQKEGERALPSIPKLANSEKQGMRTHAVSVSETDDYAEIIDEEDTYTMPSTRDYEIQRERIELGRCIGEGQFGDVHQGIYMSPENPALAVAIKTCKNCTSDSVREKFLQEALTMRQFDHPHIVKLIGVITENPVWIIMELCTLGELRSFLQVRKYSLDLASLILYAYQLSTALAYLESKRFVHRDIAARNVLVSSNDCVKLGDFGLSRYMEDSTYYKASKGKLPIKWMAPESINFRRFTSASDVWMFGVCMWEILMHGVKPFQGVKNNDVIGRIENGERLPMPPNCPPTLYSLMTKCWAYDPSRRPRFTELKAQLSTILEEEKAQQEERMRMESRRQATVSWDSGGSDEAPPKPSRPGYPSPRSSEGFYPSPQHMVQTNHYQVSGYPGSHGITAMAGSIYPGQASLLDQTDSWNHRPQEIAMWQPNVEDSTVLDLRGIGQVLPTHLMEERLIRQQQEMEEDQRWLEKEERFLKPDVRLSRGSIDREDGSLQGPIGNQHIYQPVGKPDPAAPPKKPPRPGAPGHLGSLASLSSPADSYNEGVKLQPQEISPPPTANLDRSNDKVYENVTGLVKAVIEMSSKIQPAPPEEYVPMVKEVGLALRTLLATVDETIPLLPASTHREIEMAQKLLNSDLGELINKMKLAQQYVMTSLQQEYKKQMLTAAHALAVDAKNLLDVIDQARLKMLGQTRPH
Sequence of Torsin-1A (Homo sapiens) (O14656 whole entry, looked up): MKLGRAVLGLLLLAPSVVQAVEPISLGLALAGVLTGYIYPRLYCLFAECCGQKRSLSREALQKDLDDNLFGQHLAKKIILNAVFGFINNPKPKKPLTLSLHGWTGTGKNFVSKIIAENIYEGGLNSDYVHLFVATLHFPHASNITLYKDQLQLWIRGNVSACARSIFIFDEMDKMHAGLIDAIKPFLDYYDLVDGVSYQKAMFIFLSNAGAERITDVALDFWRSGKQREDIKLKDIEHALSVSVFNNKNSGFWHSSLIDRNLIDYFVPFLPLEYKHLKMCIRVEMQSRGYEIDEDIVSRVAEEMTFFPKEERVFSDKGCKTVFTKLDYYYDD
Sequence of Follistatin (Homo sapiens) (P19883 whole entry, looked up): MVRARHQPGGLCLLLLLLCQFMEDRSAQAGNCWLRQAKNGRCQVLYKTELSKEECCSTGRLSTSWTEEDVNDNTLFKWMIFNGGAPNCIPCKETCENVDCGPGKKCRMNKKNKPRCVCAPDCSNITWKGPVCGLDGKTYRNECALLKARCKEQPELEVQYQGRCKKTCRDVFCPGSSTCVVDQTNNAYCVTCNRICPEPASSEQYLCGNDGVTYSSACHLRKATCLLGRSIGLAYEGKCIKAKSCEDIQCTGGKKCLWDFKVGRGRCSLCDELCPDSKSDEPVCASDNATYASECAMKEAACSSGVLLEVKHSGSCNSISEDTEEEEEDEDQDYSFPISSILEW

For `CO[C@H]1O[C@H](CO)[C@@H](OC(=O)Nc2ccc3c(c2)OCO3)[C@H](OC(=O)Nc2ccccc2)[C@H]1OC(=O)Nc1ccccc1`, the composite z-score turned out to be 1.77 in [1]; 1.28 in [2]; 0.927 in assay [3]; 0.995 in [4]; 1.32 in assay [5]; 0.924 in assay [6]. Moreover, the composite z-score in assay [8] was determined as 1.29; in assay [9], 0.928; in assay [11], 0.446; in assay [16] it was 0.869; in assay [17], 0.0906; in assay [18], 0.487. Further, the composite z-score in assay [19] is 1.11; in assay [20] it was 1.43. Further, the z-score in assay [7] was -0.925; in assay [10] it was -0.546 (inactive); in [12] it was -5.46 (inactive); in assay [13], -0.785 (inactive); in assay [14] it was 1.16 (inactive); in [15], -2.23 (inactive).

`COCC(=C=CC[C@@H](O)c1ccc(CO)o1)CCO`: the composite z-score in assay [1] is -0.145; in [2], 0.114; in assay [3], -0.29; in [4] it was -0.23; in assay [5], 1.24; in assay [6] it was 0.958. For the same molecule, the composite z-score was 1.24 in assay [8]; 0.43 in [9]; 0.0507 in assay [11]; -0.618 in assay [16]; -0.024 in assay [17]; -0.117 in assay [18]. In addition, the composite z-score is -0.114 in assay [19] and 2.2 in assay [20]. Moreover, the z-score in assay [7] was -0.0212; in [10], -0.877 (inactive); in [12], -3.6 (inactive); in assay [13] it was -1.23 (inactive); in [14] it was 0.014 (inactive); in [15], -0.845 (inactive).

Regarding `CCCCC=C[C@@H](NC(=O)c1ccc(C(=O)OC)cc1)c1ccccc1`, the composite z-score is 0.59 in assay [1]; 1.05 in [2]; 0.694 in [3]; 0.875 in assay [4]; 0.293 in assay [5]; 0.0889 in [6]. The composite z-score in [8] is 0.335; in [9], 0.658; in [11], 0.301; in [16] it was 0.994; in assay [17] it was 0.143; in assay [18], -0.225. Besides, the composite z-score in assay [19] was 0.241; in [20], 0.185. Further, the z-score in [7] was 0.769; in [10], 1.73 (inactive); in assay [12], -2.79 (inactive); in assay [13], 0.806 (inactive); in [14], -0.185 (inactive); in assay [15] it was 1.11 (inactive).

Consider `COCCOC(=O)N1C(=O)[C@@]2(c3cc(C#CCNC(N)=O)ccc31)[C@H](c1ccc(O)cc1)N1[C@H](c3ccccc3)[C@H](c3ccccc3)OC(=O)[C@H]1[C@@H]2C(=O)Nc1nc2ccccc2s1`, for which the composite z-score in assay [1] came to 0.0698; in assay [2], 0.967; in assay [3] it was 0.387; in assay [4], 0.558; in assay [5], 1.33; in assay [6], 1.2. Moreover, the composite z-score in [8] was 0.851; in assay [9], 0.785; in assay [11], 0.327; in assay [16] it was 0.454; in assay [17] it was -0.102; in [18], 0.518. For the same molecule, the composite z-score in [19] was 0.587; in assay [20] it was 1.34. The z-score in assay [7] is -1.91; in [10] it was -2.38 (inactive); in assay [12], -2.61 (inactive); in assay [13] it was -2.43 (inactive); in [14], -0.463 (inactive); in [15], -1.5 (inactive).

Regarding `C[C@]1(C(=O)NCc2ccccc2)c2ccccc2C(=O)N(Cc2cc(F)cc(C(F)(F)F)c2)[C@H]1c1ccc(CO)cc1`, the composite z-score in assay [1] was 0.84; in assay [2], -0.184; in [3] it was -0.349; in [4] it was -0.582; in assay [5], -1.13; in [6], -0.278. Moreover, the composite z-score was -1.14 in assay [8]; -0.566 in assay [9]; -0.0261 in [11]; -0.859 in assay [16]; 0.13 in assay [17]; -0.956 in [18]. The composite z-score is -1.47 in assay [19] and -0.436 in [20]. Further, the z-score in [7] was 0.916; in [10], 0.585 (inactive); in assay [12] it was -1.8 (inactive); in [13], -0.255 (inactive); in assay [14], 0.0909 (inactive); in assay [15] it was -0.323 (inactive).

The record behind these values is PubChem BioAssay.
